{
  "source": "paper PMC4336329",
  "about": "(PLoS ONE, 2015)",
  "note": "Out of some 310,000 compounds screened, about 2,200 (0.71%) showed an effect of 50% or more. Effects have a minus sign here. This is one part of a sample in which strong results are shown more often than they occur.",
  "data": [
    {"molecular_target": "human ether-à-go-go-related gene (hERG) potassium channel (human, UniProt Q12809)", "sequence (Q12809 whole entry, looked up)": "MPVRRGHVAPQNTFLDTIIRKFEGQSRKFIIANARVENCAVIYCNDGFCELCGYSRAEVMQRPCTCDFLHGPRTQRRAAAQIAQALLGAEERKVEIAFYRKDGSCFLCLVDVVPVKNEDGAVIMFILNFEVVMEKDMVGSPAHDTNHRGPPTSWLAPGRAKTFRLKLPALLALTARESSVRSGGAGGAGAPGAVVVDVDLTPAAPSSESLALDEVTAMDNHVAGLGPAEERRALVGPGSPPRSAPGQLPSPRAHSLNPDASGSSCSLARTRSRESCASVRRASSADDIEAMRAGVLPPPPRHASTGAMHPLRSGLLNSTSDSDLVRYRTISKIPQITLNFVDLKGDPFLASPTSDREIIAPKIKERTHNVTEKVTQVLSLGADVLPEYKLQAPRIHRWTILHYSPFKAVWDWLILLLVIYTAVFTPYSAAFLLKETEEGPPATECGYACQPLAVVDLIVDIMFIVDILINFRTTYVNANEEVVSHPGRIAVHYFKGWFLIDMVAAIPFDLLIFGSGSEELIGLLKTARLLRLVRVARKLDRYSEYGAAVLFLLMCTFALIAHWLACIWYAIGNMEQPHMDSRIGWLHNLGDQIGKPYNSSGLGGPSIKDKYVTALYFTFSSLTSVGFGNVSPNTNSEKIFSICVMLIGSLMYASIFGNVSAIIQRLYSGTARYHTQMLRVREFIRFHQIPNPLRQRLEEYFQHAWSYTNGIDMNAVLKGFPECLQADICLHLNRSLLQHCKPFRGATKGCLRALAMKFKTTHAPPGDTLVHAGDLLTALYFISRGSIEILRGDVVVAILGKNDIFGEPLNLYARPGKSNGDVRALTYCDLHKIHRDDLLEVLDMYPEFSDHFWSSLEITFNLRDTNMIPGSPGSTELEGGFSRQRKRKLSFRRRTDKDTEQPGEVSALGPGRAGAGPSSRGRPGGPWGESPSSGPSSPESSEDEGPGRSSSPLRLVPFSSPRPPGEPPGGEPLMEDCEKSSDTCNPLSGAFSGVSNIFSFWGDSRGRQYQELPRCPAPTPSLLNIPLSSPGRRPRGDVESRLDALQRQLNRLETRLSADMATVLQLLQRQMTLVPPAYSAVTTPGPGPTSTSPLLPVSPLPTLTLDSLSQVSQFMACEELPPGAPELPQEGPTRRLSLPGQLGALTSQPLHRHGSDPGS", "experiment": "primary screen, population patch clamp on CHO cells stably expressing hERG; higher = less effect of the substance", "units": {"hERG current change (%, negative = inhibition) at 1uM": "%"}, "values": [
      {"smiles": "CCN(CC)c1ccc(NC(=O)CN2CCN(CC(=O)Nc3ccccc3F)CC2)cc1", "hERG current change (%, negative = inhibition) at 1uM": -13},
      {"smiles": "CN(C)CCCN(C(=O)c1ccc(C(=O)c2ccccc2)cc1)c1nc2c(F)cccc2s1", "hERG current change (%, negative = inhibition) at 1uM": -1.61},
      {"smiles": "CCOc1cc(CN2CCCC(CO)(Cc3ccc(F)cc3F)C2)ccc1OC", "note": "(stereo not shown)", "hERG current change (%, negative = inhibition) at 1uM": -10.8},
      {"smiles": "O=C(CSc1nc2c(sc3ccccc32)c(=O)n1CCCN1CCOCC1)NCC1CCCO1", "note": "(stereo not shown)", "hERG current change (%, negative = inhibition) at 1uM": 2.38},
      {"smiles": "CCn1c(N)[n+](CC(=O)Nc2ccc(SC(F)F)cc2)c2ccccc21.[Cl-]", "hERG current change (%, negative = inhibition) at 1uM": -63.1},
      {"smiles": "CN1CCN(CC(=O)Nc2ccc([N+](=O)[O-])cc2Br)CC1", "hERG current change (%, negative = inhibition) at 1uM": -55.8},
      {"smiles": "CCS(=O)(=O)N1CCN(S(=O)(=O)c2ccc3ccccc3c2)CC1", "hERG current change (%, negative = inhibition) at 1uM": 13},
      {"smiles": "COC(=O)C1=C(C)N(C)C(=O)NC1c1c(O)ccc2ccccc12", "note": "(stereo not shown)", "hERG current change (%, negative = inhibition) at 1uM": 6.78},
      {"smiles": "Cc1ccc(S(=O)(=O)N2CCN(c3ccc([N+](=O)[O-])c4cccnc34)CC2)cc1", "hERG current change (%, negative = inhibition) at 1uM": 7.53},
      {"smiles": "O=C(NCc1ccccc1)C(c1ccco1)N(C(=O)c1csnn1)C1CC1", "note": "(stereo not shown)", "hERG current change (%, negative = inhibition) at 1uM": 11.6},
      {"smiles": "CSc1ccc(/C=N/NC(=O)CN2CCN(Cc3ccc(Cl)cc3)CC2)cc1", "hERG current change (%, negative = inhibition) at 1uM": 2.29},
      {"smiles": "C=CCOC(=O)C1=C[C@H](c2ccc(C(F)(F)F)cc2)C[C@H](OCCCCO)O1", "hERG current change (%, negative = inhibition) at 1uM": 9.6},
      {"smiles": "COc1ccc(S(=O)(=O)N2CCOCC2)cc1NC(=O)c1ccc(-n2nc(C)cc2C)cc1", "hERG current change (%, negative = inhibition) at 1uM": 6.25},
      {"smiles": "Cc1[nH]n(-c2ccc([N+](=O)[O-])cc2)c(=O)c1C=NCC1CCCO1", "note": "(stereo not shown)", "hERG current change (%, negative = inhibition) at 1uM": 7.67},
      {"smiles": "CC(=O)Nc1ccc(NC(=O)COc2ccc(S(=O)(=O)NC(C)c3ccccc3)cc2)cc1", "note": "(stereo not shown)", "hERG current change (%, negative = inhibition) at 1uM": 17.5},
      {"smiles": "O=C(COC(=O)CCCOc1ccc(Cl)cc1Cl)NCc1ccccc1", "hERG current change (%, negative = inhibition) at 1uM": 1.55},
      {"smiles": "COc1ccc(C(CCN2CCOCC2)c2c(OC)cc(OC)c3c(C)cc(=O)oc23)cc1", "note": "(stereo not shown)", "hERG current change (%, negative = inhibition) at 1uM": -32.6},
      {"smiles": "CCOC(=O)C1CCN(C(=O)CSC2=NCCS2)CC1", "hERG current change (%, negative = inhibition) at 1uM": 8.93},
      {"smiles": "Cc1ccc(-n2c(C)nnc2SCC(=O)N2CCc3ccccc3C2)cc1", "hERG current change (%, negative = inhibition) at 1uM": -19.6},
      {"smiles": "CCN(CC)CCSc1nnc2c3cc(F)ccc3n(Cc3ccccc3)c2n1", "hERG current change (%, negative = inhibition) at 1uM": -53.8},
      {"smiles": "CCCCNC(=O)COC(=O)c1ccc(C)c(NC(=O)c2ccco2)c1", "hERG current change (%, negative = inhibition) at 1uM": 11.3},
      {"smiles": "COc1cccc(C(c2sc3nc(C)nn3c2O)N2CCN(c3ccccc3F)CC2)c1", "note": "(stereo not shown)", "hERG current change (%, negative = inhibition) at 1uM": 10},
      {"smiles": "Cc1ccc(CN2CCN(Cc3nc(C(C)C)cs3)CC2CCO)cc1", "note": "(stereo not shown)", "hERG current change (%, negative = inhibition) at 1uM": -50.8},
      {"smiles": "CCN(CC)c1ccc(NC(=O)CN2CCN(CC(=O)Nc3ccc(F)cc3)CC2)cc1", "hERG current change (%, negative = inhibition) at 1uM": -84.5},
      {"smiles": "CN(C/C=C/c1ccccc1[N+](=O)[O-])Cc1ccccc1", "hERG current change (%, negative = inhibition) at 1uM": -8.37},
      {"smiles": "COc1ccc(-c2[nH]ncc2CN2CCC(C(=O)c3ccc(F)cc3)CC2)cc1", "hERG current change (%, negative = inhibition) at 1uM": -70.5},
      {"smiles": "CCCNC(=O)N1[C@H]2CC[C@@H]1C(C(=O)OC)=C(c1ccc3ccccc3c1)C2", "hERG current change (%, negative = inhibition) at 1uM": 4.04},
      {"smiles": "COc1cc(Cl)c(C)cc1NC(=O)CSc1sc2c(O)cc(=O)[nH]c2c1C#N", "hERG current change (%, negative = inhibition) at 1uM": 18.7},
      {"smiles": "Cc1cc(C)cc(C(=O)NCC(=O)OCC(=O)N2c3ccccc3NC(=O)C2(C)C)c1", "hERG current change (%, negative = inhibition) at 1uM": 4.41},
      {"smiles": "COCCn1c(SCC(=O)c2c(N)n(C3CC3)c(=O)[nH]c2=O)nnc1-c1ccc(Cl)cc1", "hERG current change (%, negative = inhibition) at 1uM": 13.5},
      {"smiles": "CC(Cc1ccccc1Sc1ccccc1)N(C)C.O=C(O)/C=C\\C(=O)O", "note": "(stereo not shown)", "hERG current change (%, negative = inhibition) at 1uM": -60.6},
      {"smiles": "Cc1cccn2c(=O)c3cc(C(=O)NC4CCCC4)sc3nc12", "hERG current change (%, negative = inhibition) at 1uM": 2.15},
      {"smiles": "CN1/C(=C\\C=N\\O)C(C)(C)c2ccccc21", "hERG current change (%, negative = inhibition) at 1uM": 14.7},
      {"smiles": "O=C(C1CCC(=O)N1Cc1cccnc1)N1CCN(c2ccc(F)cc2)CC1", "note": "(stereo not shown)", "hERG current change (%, negative = inhibition) at 1uM": 10.5}
    ]}
  ]
}
